# Only some compounds are listed: those with a hit (about 21% of all), similar ones and a draw of the others.
# Shiga toxin inh: blocks Shiga toxin action in Vero cells; Vero cells, Shiga toxin protein synthesis inhibition reporter; inhibition, % at 38.7 µM; 9.2% of 290,000 active; AID 2315; in the data active means inhibition mostly above about 28%, no sharp cut-off; inactive means mostly below about 43%; further: 0% is about no effect
# Pf growth 48h: P. falciparum growth inhibition at 48 hours (one generation); P. falciparum luciferase growth in erythrocytes, 48 h; Potency, µM (series often up to 28.7 µM), for the others: at the highest dose activity change, negative = inhibition, usual class: inhibitors; 5.9% of 310,000 active; AID 504832; further: potency means the concentration at half of the fitted maximal effect; on the % scale 0 is the no-effect control and ±100 the full control effect
#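 In quantitative HTS format, infected erythrocytes bearing luciferase-reporter parasites were treated for a single generation at 37 C. Luminescence after adding detection reagent served as the growth measure.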
# Cycloheximide cs: affects cycloheximide protein synthesis inhibition readout, counter-screen; max response, %; cell reporter, cycloheximide protein synthesis inhibition counterscreen; AID 2314; 12% of 300,000 active; in the data active means max response mostly above about 13%, no sharp cut-off; inactive means mostly below about 14%; further: read at 38.3 µM for the half of the compounds with a filed dose; 0% is about no effect
# Pf growth 96h: P. falciparum growth inhibition at 96 hour, primary screen for plastid delayed-death inhibitors; P. falciparum luciferase reporter growth, 96 h; AID 504834; 6.9% of 320,000 active; Potency, µM (titrated, usually from 28.7 µM), inactives show at the highest dose activity change, negative = inhibition, actives largely listed as inhibitors; further: potency means the concentration at half of the fitted maximal effect; on the % scale 0 is the no-effect control and ±100 the full control effect
#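 P. falciparum expressing integrated firefly luciferase, in erythrocytes at 2% hematocrit, 0.05% parasitemia, incubated with compounds 96 h at 37 C, 5% CO2. Growth inhibition read as loss of luminescence; two-generation exposure targets delayed-death apicoplast inhibitors.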
# HCV inhibitor: inhibitors of hepatitis C virus infection; Huh7.5.1 HCVcc-Cre infection, luciferase reporter, 44 h; Potency, µM (top dose mostly 41.8 µM), without a hit: top-dose activity change, negative = inhibition, hits mostly inhibitors; 3.4% of 340,000 active; AID 651820; further: potency means the concentration at half of the fitted maximal effect; on the % scale 0 is the no-effect control and ±100 the full control effect
#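 Luciferase read-out (15 sec integration) after a 15 min room-temperature substrate step quantifies HCVcc-Cre infection. Cells, 1,000 per well, had compound added 4 h post-plating, then virus at ~0.5 moi, and were cultured 44 h.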
# HCMV inh: blocks human cytomegalovirus replication. HFF cells, HCMV-luciferase reporter, 72 h; active compounds read low. activity change, negative = inhibition, % at 57.5 µM. 4.5% of 410,000 active. AID 1259415; in the data active means activity change below about -60%; inconclusive means no clear call, values can overlap the other calls; inactive means above about -39%; further: on the % scale 0 is the no-effect control and ±100 the full control effect
#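 Compounds were evaluated in HFFs infected with an HCMV luciferase reporter virus (MOI 1 PFU/cell). Luciferase in lysates collected 72 h post infection served as the replication measure.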
# Starred values were filed as active, the others as inactive; ? = inconclusive; nt = not tested or not shown; [ ] = remark or other dose. Unless noted, the call rests on the fitted dose curve; in most records, active means well fitted inhibition curve with a large enough effect; inconclusive means small, poorly fitted or top-dose-only effect, or another doubt; inactive means no such curve, though single readings can be large or run the other way.
SMILES,Shiga toxin inh,Pf growth 48h,Cycloheximide cs,Pf growth 96h,HCV inhibitor,HCMV inh
COc1ccc(C(=O)COC(=O)c2nn(C)cc2Cl)cc1,69*,5%,15*,215%,-9%,-28
CCN(CC)CCNc1ncnc2c1sc1nc(N3CCCC3)c3c(c12)CC(C)(C)OC3,-15,10µM*,-2,5%,2µM*,-25
CC1=CCC2CC1C2(C)C (configuration not stated),nt,0%,nt,-10%,nt,nt
COCCn1ccc2c(OCC(=O)Nc3cccc(OC)c3)cccc2c1=O,nt,nt,nt,nt,nt,-3
Cc1ccc(-c2nc(-c3cc4c([nH]c3=O)CC(C)(C)CC4=O)sc2C)cc1,nt,nt,nt,nt,nt,-13
CCOc1ccc(C2C(C(=O)OC)=C(C)NC3=C2C(=O)c2ccccc23)cc1OC (configuration not stated),nt,nt,nt,nt,nt,-16
CC(=O)C1=C(C)Nc2ncnn2C1c1ccccc1Cl (configuration not stated),-8,12%,-1,0.52µM*,-3%,5
CCc1cccc(NC(=O)C2CCCC2)c1,8,16%,-2,97%,-22%,17
Cc1ccc(C)c(-n2c(CNC(=O)c3ccco3)nnc2SCC(=O)N2CCc3ccccc32)c1,-7,8%,-1,13µM*,16%,9
Cc1ccc2nc(SCC(=O)NCc3ccco3)[nH]c2c1,-3,nt,-3,?,?,-3
Cc1c(Cl)ccc2sc(NC(=O)C3CC3)nc12,28*,25%,18*,34%,?,32
COc1cc(C(=O)Nc2ccc(N3CCN(C(=O)c4ccc(C)cc4)CC3)cc2)cc(OC)c1OC,-16,24%,-2,-18%,?,?
COc1ccccc1C(=O)NC(CCSC)C(=O)NCc1ccccn1 (configuration not stated),nt,19%,nt,11%,6%,-17
Cc1ccsc1C1Nc2ccccc2-c2nc3ccccc3n21 (configuration not stated),132*,59%,76*,82%,?,30
C#CCNC(=O)C1=C[C@@H](c2ccc(Br)cc2)C[C@@H](OCCCCO)O1,35*,?,13*,8.3µM*,-20%,-25
Cc1ccc(NC(=O)CC(C)S(=O)(=O)c2ccc3c(c2)NC(=O)CO3)c(Cl)c1 (configuration not stated),3,-4%,1,42%,-18%,-38
Cc1cc(C)cc(NC(=O)CCn2c(=O)c3cccn3c3ccccc32)c1,-7,-5%,-9,-8%,3.2µM*,-14
COC(=O)c1sccc1NC(=O)c1c(Cl)cccc1Cl,61,?,-1,?,6%,-26
CCN(CC)c1ncnc2c1ncn2[C@H]1CN(Cc2ccc(Cl)cc2)C[C@@H](CO)O1,nt,nt,nt,nt,nt,-2
O=S(=O)(c1ccccc1)N1CCN(C(=S)NCCc2ccccc2)CC1,-12,?,-3,?,-6%,-72*
Cc1sc(NC(=O)CS(=O)(=O)c2ccccc2)c(C#N)c1C,nt,61%,nt,73%,11%,-8
Cc1cc2[nH]c(=O)c(=O)[nH]c2cc1S(=O)(=O)Nc1cccc(C(F)(F)F)c1,nt,nt,nt,nt,nt,11
COc1cccc(NC(=O)CN2CCN(C(=O)c3ccco3)CC2)c1,-2,?,-2,-7%,-3%,-1
N/C(=N\OC(=O)Cc1ccccc1)c1ccc(Br)cc1,104*,42%,53*,9%,-1%,-19
O=C(/C(=C/O)N=Nc1ccccc1)c1ccncc1,-2,nt,-4,?,16%,0
SMILES,Shiga toxin inh,Pf growth 48h,Cycloheximide cs,Pf growth 96h,HCV inhibitor,HCMV inh
CC(=O)C1=C(c2ccc(Br)cc2)N(C(C)=O)n2c(nnc2C2CCCCC2)S1,nt,nt,nt,nt,nt,39
COC(=O)C1C(=O)c2c([nH]c(C(=O)OCC3CCCO3)c2C)CC1C (configuration not stated),58*,90%,23*,?,?,55
O=C(Nc1ccc(Cl)cc1)C1CCCN(S(=O)(=O)c2ccc3[nH]c(=O)ccc3c2)C1 (configuration not stated),nt,nt,nt,nt,nt,-24
CCn1c2ccccc2c2nnc(SCCN3CCOCC3)nc21,nt,0%,-1,-12%,0%,-10
Cc1ccc(C)c(S(=O)(=O)c2c(N)n(/N=C/c3ccco3)c3nc4ccccc4nc23)c1,21,10µM*,-1,?,?,-31
COC(=O)CN1C(=O)[C@H]2[C@@H](c3ccc(C)o3)N3C(=O)CN(CC4CC4)C(=O)[C@@]3(Cc3ccccc3)[C@H]2C1=O,-4,33%,-2,50%,-10%,-93*
Cc1cccc(NC(=O)Cc2cccs2)n1,69*,136%,33*,17%,8%,38
O=C(CCc1nc(-c2ccccc2)no1)NC1CCCCC1,29,19%,12*,nt,-10%,87
O=C1CC(N2CCOCC2)=NN1c1ccc([N+](=O)[O-])cc1,29,?,18*,?,-25%,2
Cc1cccc(Cn2c(Sc3nc(C)cs3)nc3c2c(=O)[nH]c(=O)n3C)c1,-4,-21%,-3,1.7µM*,?,-6
COc1cccc(NC(=O)C2C3C=CC4(O3)C2C(=O)N(CCN2CCCCC2)C4C(=O)NC2CCCCC2C)c1 (configuration not stated),1,-10%,-1,?,14%,40
CSc1nc2c(c(=O)[nH]c(=O)n2C)n1Cc1ccc(Cl)cc1,nt,15%,-4,?,25µM*,19
COc1ccc(S(=O)(=O)N2CCN(C(=O)c3cc(-c4ccccc4OC)n[nH]3)CC2)cc1,7,1.3µM*,-2,-2%,?,-16
O=C(CSc1ccc(Cl)cc1)NCc1ccco1,34,77%,32*,?,11%,-34
COc1ccc(-c2cn(-c3ccc(OC)cc3)c3[n+]2-c2ccccc2CC3)cc1,-5,1.2µM*,-1,0.41µM*,-26%,-97*
O=S(=O)(Nc1cc(S(=O)(=O)N2CCOCC2)ccc1N1CCOCC1)c1ccc2c(c1)OCCO2,11,?,16*,43%[5.75 µM],-10%,-10
CCCN(C)C1CN(Cc2cn(Cc3cccc(C(F)(F)F)c3)nn2)S(=O)(=O)C1 (configuration not stated),nt,nt,nt,nt,nt,-100*

# Source: PubChem (National Center for Advancing Translational Sciences (NCATS))
